Reference: PubChem BioAssay AID463173 (ICCB-Longwood Screening Facility, Harvard Medical School, 2010)
Screen size: about 52,000 compounds; about 1,700 (3.3%) were called active. Many of the other results were omitted from the sample, so actives are more common in it than they were. Unmarked numbers belong to inactive results. Rule as the data show it: active = survival mostly below about 52% (no sharp cut-off); inactive = mostly above about 56%.

system: Wild type; test: growth inhibition of S. aureus wild type versus tarO mutant, primary screen, teichoic acid synthesis inhibitors, RN4220, OD600 (AID 463173); details: S. aureus RN4220 wild type/DeltatarO growth, OD600, 18 h, active compounds read low, screened at 18.75 µg/mL (by protocol)

Compared with `Cc1cccc(-n2ncc3c(Nc4ccc(Oc5ccc(Cl)cc5)cc4)ncnc32)c1`, `Cc1ccc(-n2ncc3c(Nc4ccc5c(c4)OCCO5)ncnc32)cc1C` is higher in survival: 88% for the first, 100% for the second.

Compared with `CCC(=O)C1=C(c2ccc(OC)c(OC)c2)N(C(=O)CC)n2c(CC)nnc2S1`, `COc1cc(-c2noc(CCC(=O)Nc3cc(C)ccc3C)n2)cc(OC)c1OC` is higher in survival: 55% for the first, 82% for the second.

First: CCN(C(=O)CSc1nc(-c2ccccc2)no1)c1ccccc1
Second: CCN(C(=O)CSc1nc(-c2ccc(C(C)C)cc2)no1)c1cccc(C)c1
The survival of the first is higher: 85% for the first, 72% for the second.

First: CCCCNC(=O)CSc1nc2ccccc2nc1Cc1ccc(C)cc1
Second: Cc1ccc(CNC(=O)CSc2nc3ccccc3nc2Cc2ccc(C)cc2)cc1
The survival of the first is lower: 72% for the first, 78% for the second.

First: COc1cccc(Cc2nc3ccccc3nc2SCC(=O)Nc2cccc(C)c2)c1
Second: CCN(C(=O)CSc1nc2ccccc2nc1Cc1ccc(F)cc1)c1cccc(C)c1
The survival of the first is higher: 128% for the first, 88% for the second.

Going from `COc1ccc(-c2noc(CC(=O)N(C)c3cccc(C)c3)n2)cc1` to `CCN(C(=O)Cc1nc(-c2ccc(OC)cc2)no1)c1cccc(Cl)c1`, the survival rises from 83% to 84%.

Going from `COc1ccc(-c2noc(CCC(=O)Nc3ccc(C(F)(F)F)cc3)n2)cc1` to `CC(C)(C)c1ccc(-c2noc(CCC(=O)Nc3cccc(Cl)c3)n2)cc1`, the survival rises from 84% to 87%.

First: CCCOc1ccc(C2C(=O)N(C3CCCCCC3)CC(=O)N2Cc2ccccc2OC)cc1OC (centres undefined)
Second: COc1ccc2c(CNC3CCCCCC3)c(C(=O)O)n(Cc3ccccc3F)c2c1
The survival of the first is lower: 87% for the first, 89% for the second.

Going from `COc1ccc(-c2nc(SCC(=O)Nc3ccc4c(c3)OCO4)c(-c3ccc(F)cc3)[nH]2)cc1OC` to `Cc1ccc2nc(-c3ccc(C)s3)c(Nc3ccc4c(c3)OCCO4)n2c1`, the survival rises from 65% to 83%.

Going from `COC(=O)C1CCCc2c1[nH]c1ccc(Cl)cc21` (centres undefined) to `CC1=C(C(=O)OC2CCCC2)C(c2cccc(Cl)c2Cl)CC(=O)N1` (centres undefined), the survival falls from 142% to 90%.

First: Cc1ccc(F)cc1NC(=O)c1ccc(Cn2nc(N3CCN(c4ccccc4)CC3)ccc2=O)o1
Second: CCc1ccccc1NC(=O)c1ccc(Cn2nc(N3CCN(c4ccccc4)CC3)ccc2=O)o1
The survival of the first is higher: 127% for the first, 70% for the second.

Going from `CCc1cccc(NS(=O)(=O)c2ccc3c(c2)CC(C)N3C(=O)C2CC2)c1` (centres undefined) to `COc1ccc(CNC(=O)Cn2c(=O)oc3cc(S(=O)(=O)N4CCCC4)ccc32)cc1`, the survival rises from 80% to 91%.

Compared with `CCOC(=O)c1cccc(NC(=O)N2CC(CC)Sc3ccccc32)c1` (centres undefined), `CCOC(=O)c1cccc(NC(=O)N2Cc3ccccc3Oc3ncccc32)c1` is lower in survival: 84% for the first, 81% for the second.

Compared with `COc1ccc(CNC(=O)c2cc3c(=O)n(Cc4ccco4)ccc3nc2C)cc1`, `COc1ccc(CNC(=O)c2cc3cc4ccc(C)cc4nc3o2)cc1` is higher in survival: 74% for the first, 88% for the second.

Compared with `Cc1ccc2c(c1)c1c3n2CCN(C(=O)CN2CCN(C(=O)c4ccco4)CC2)C3CCC1` (centres undefined), `Cc1ccc(N2CCN(C(=O)c3c(C)oc4nc(C)nc(N5CCCC5)c34)CC2)c(C)c1` is lower in survival: 126% for the first, 81% for the second.

First: COc1ccc(C(=O)Oc2ccc(C(c3c(C)[nH][nH]c3=O)c3c(C)[nH][nH]c3=O)cc2OC)cc1
Second: COc1ccc(OC)c(NC(=O)N2c3ccccc3Sc3ccccc32)c1
The survival of the first is higher: 73% for the first, 19% for the second.

Compared with `O=C(CSc1nnc(CNC(=O)c2ccccc2F)n1-c1ccccc1)Nc1ccccc1F`, `O=C(O)c1ccccc1NC(=O)N1c2ccccc2Sc2ccccc21` is lower in survival: 66% for the first, 28% for the second.

Compared with `COc1ccc2cc3cc(C(=O)NCc4ccc(C)cc4)oc3nc2c1`, `CCc1nn(CC(=O)NCc2cccc(OC)c2)c(=O)c2cc3cc(F)ccc3n12` is lower in survival: 89% for the first, 69% for the second.

Compared with `Cc1ccc(C)c(NC(=O)CCc2nc(-c3ccc(C(C)(C)C)cc3)no2)c1`, `Cc1ccc(-c2nc(CCNC(=O)C(=O)Nc3ccc(F)cc3F)cs2)cc1` is lower in survival: 109% for the first, 63% for the second.

First: Cc1ccc(-n2cnc3ccccc3c2=O)cc1C
Second: Cc1ccc(-n2ncc3c(NCc4ccccc4)ncnc32)cc1C
The survival of the first is higher: 89% for the first, 67% for the second.

First: CCN1C(=O)C(C2SC(=S)N(CC)C2=O)SC1=S (centres undefined)
Second: CCCCn1cc2c(c1-c1ccc(Cl)cc1)c(=O)n(C)c(=O)n2C
The survival of the first is higher: 98% for the first, 83% for the second.

Compared with `CCc1ccccc1N(C)C(=O)c1cnc(N2CCOCC2)c2ccccc12`, `Cc1ccccc1Cn1c(CCCNC(=O)C2CCCCC2)nc2ccccc21` is higher in survival: 65% for the first, 101% for the second.

First: CCN(CC)C(=O)N1c2ccccc2Sc2ccccc21
Second: CCOC(=O)N1c2ccccc2Sc2ccccc21
The survival of the first is higher: 108% for the first, 95% for the second.

Going from `CCOc1ccccc1NC(=O)N1c2ccccc2Sc2ccccc21` to `COc1cc(NC(=O)N2c3ccccc3Sc3ccccc32)cc(OC)c1`, the survival rises from 61% to 65%.

Compared with `Cc1c2cnn(CC(=O)O)c(=O)c2c(C)n1Cc1cccc(Cl)c1`, `CCc1nc2c(cnn2-c2ccc(Cl)cc2)c(=O)n1-c1ccc(OC)c(Cl)c1` is lower in survival: 80% for the first, 78% for the second.

First: CCCSc1ncc(Cl)c(C(=O)N(Cc2ccccc2)c2ccc(OC)cc2)n1
Second: COc1cccc(OCc2nc3ccccc3n2Cc2ccccc2C)c1
The survival of the first is lower: 80% for the first, 87% for the second.

Going from `CSc1cccc(Nc2cc(C(=O)NCCc3ccc(Cl)cc3)c3ccccc3n2)c1` to `Cc1nn2c(-c3cccc(NC(=O)c4ccc(Cl)cc4)c3)nnc2c2ccccc12`, the survival falls from 120% to 113%.

Going from `Cc1c(-c2cccc(NC(=O)Nc3ccccc3)c2)nc2ncccn12` to `Cc1c(-c2cccc(NC(=O)C(C)(C)C)c2)nc2ncccn12`, the survival rises from 64% to 71%.

Compared with `CCOc1ccc(CCNC(=O)c2ccc3nc(N4CCC(C)CC4)sc3c2)cc1OCC`, `CCC1=Nc2cc(C(=O)NCCN(CC)CC)ccc2Sc2ccccc21` is higher in survival: 73% for the first, 93% for the second.

Going from `Cc1ccc(-n2ncc3c(NCCc4ccccc4)ncnc32)cc1Cl` to `Cc1nn(-c2ccccc2)c2sc(C(=O)Nc3ccc(Br)cc3)cc12`, the survival falls from 65% to 52%.

Compared with `c1ccc(-c2nc3cc(Cc4ccc5oc(-c6ccccn6)nc5c4)ccc3o2)nc1`, `O=C(Nc1cc2c(cc1C(=O)c1ccccc1)OCCO2)c1ccc(Br)cc1` is lower in survival: 113% for the first, 86% for the second.

Going from `Cc1ccccc1NC(=O)CC1COc2ccccc2O1` (centres undefined) to `Cc1cc(NC(=O)c2ccccc2Cl)ccc1NC(=O)c1ccccc1`, the survival falls from 111% to 85%.

Compared with `O=C(NCCc1nc2ccccc2n1Cc1ccccc1F)c1ccc(F)cc1`, `O=C(NCCCc1nc2ccccc2n1Cc1ccccc1F)c1ccco1` is higher in survival: 82% for the first, 92% for the second.

Going from `Cc1ccc(NC(=O)c2ccccc2Br)c(C(=O)c2ccccc2)c1` to `Cc1ccccc1NC(=O)c1cc2c(-c3ccccc3)nn(-c3ccccc3)c2s1`, the survival rises from 25% to 86%.

First: Cc1ccc(C(=O)COC(=O)c2cccc(NC(=O)c3ccc(Cl)cc3Cl)c2)cc1
Second: Cc1cccc(CS(=O)(=O)CC2Nc3ccc(C(=O)NCc4ccccc4)cc3NC2=O)c1 (centres undefined)
The survival of the first is higher: 81% for the first, 71% for the second.

Going from `CCC1CCCCN1C(=O)c1ccc2c(c1)N(Cc1cccc(Cl)c1)C(=O)c1ccccc1S2(=O)=O` (centres undefined) to `COc1ccc(NC(=O)c2cc3c(C)nn(-c4ccccc4)c3s2)c(OC)c1`, the survival falls from 73% to 63%.

Compared with `COc1ccccc1NC(=O)c1cc2c(-c3ccccc3)nn(-c3ccccc3)c2s1`, `Cc1ccc2oc(=O)c3cc(C(=O)Nc4ccc(F)cc4F)sc3c2c1` is higher in survival: 77% for the first, 80% for the second.

Compared with `Cc1cccc(-n2ccnc2SCC(=O)Nc2ccc(F)cc2F)c1C`, `CCOC(=O)CNc1ncnc2c1nnn2C` is lower in survival: 71% for the first, 22% for the second.

In the case of `CCCCN(C)C(=O)CSc1nc2ccccc2nc1Cc1ccc(C)cc1`, the survival is reported as 0% (active).
For `CCN(C(=O)CSc1nc(-c2ccccc2)no1)c1cccc(C)c1`, the survival was -2% (active).
For `CCN(C(=O)CSc1nc2ccccc2nc1Cc1cccc(OC)c1)c1cccc(C)c1`, the survival was -2% (active).
`CCN(C(=O)CCc1nc(-c2ccc(C)cc2)no1)c1cccc(C(F)(F)F)c1` was tested, and the survival was 0% (active).
In the case of `CCN(C(=O)CCc1nc(-c2ccc(C)cc2)no1)c1cc(C)ccc1C`, the survival is reported as 0% (active).
For `CCN(C(=O)CCc1nc(-c2ccc(C)cc2)no1)c1cccc(Cl)c1`, the survival was -1% (active).
In the case of `CCN(C(=O)c1cc2cc3ccc(OC)cc3nc2o1)c1cccc(C)c1`, the survival is reported as 0% (active).
In the case of `CCc1ccc(NC(=O)N2c3ccccc3Sc3ccccc32)cc1`, the survival is reported as 1% (active).
With `COc1ccccc1NC(=O)N1c2ccccc2Sc2ccccc21` the survival was -1% (active).
`CC(C)c1ccc(NC(=O)N2c3ccccc3Sc3ccccc32)cc1` was tested, and the survival was 5% (active).
With `Cc1c(-c2cccc(NC(=O)Nc3ccc(Cl)cc3)c2)nc2ncccn12` the survival was -4% (active).
For `Cc1ccc(-n2ncc3c(NCc4ccccc4)ncnc32)cc1Cl`, the survival was -6% (active).
For `COc1ccc(Cc2nc3ccccc3n2Cc2ccccc2C)cc1`, the survival was 1% (active).
`COc1ccc(Cc2nc3ccccc3n2Cc2ccccc2F)cc1` was tested, and the survival was 23% (active).
With `Cc1ccc(NC(=O)c2ccc(Br)cc2)c(C(=O)c2ccccc2)c1` the survival was -2% (active).
For `Cc1ccc(NC(=O)c2ccc(Cl)cc2Cl)c(C(=O)c2ccccc2)c1`, the survival was 1% (active).
For `COc1ccccc1NC(=O)c1cc2c(C)nn(-c3ccccc3)c2s1`, the survival was 1% (active).
With `Cc1nn(-c2ccccc2)c2sc(C(=O)Nc3ccccc3Br)cc12` the survival was 7% (active).
